High-throughput results (PubChem BioAssay)
Shown are actives, neighbours in structure and some others; about 13% of the full set was active somewhere.
HCV inhibitor – blocks hepatitis C virus; Huh7.5.1 HCVcc-Cre infection, luciferase reporter, 44 h; AID 651820; 3.4% of 340,000 active; Potency, µM (top dose mostly 41.8 µM), usual class: inhibitors
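A cell-based infection assay in which seeded cells (1,000 per well) receive test compound after 4 h, are inoculated with HCVcc-Cre at approximately 0.5 moi, and are incubated 44 h before luminescence detection.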
Pf growth 96h – inhibits malaria parasite growth, 96 h; P. falciparum luciferase reporter growth, 96 h; Potency, µM (titrated, usually from 28.7 µM), usual class: inhibitors; 6.9% of 320,000 active; AID 504834
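Luminescence readout: decreased luciferase signal marks inhibited growth of reporter-expressing P. falciparum in infected red cells (2% hematocrit, 0.05% parasitemia final), exposed to compound two generations (96 h, 37 C, 5% CO2).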
Pf growth 48h – P. falciparum growth inhibition at 48 hours (one generation); P. falciparum luciferase growth in erythrocytes, 48 h; Potency, µM (highest dose often 28.7 µM), usual class: inhibitors; 5.9% of 310,000 active
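A one-generation exposure of luciferase-tagged malaria parasites in RPMI 1640/Albumax erythrocyte culture, 37 C and 5% CO2. Inhibition is inferred from decreased luminescence after adding detection reagent.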
HCMV inh – human cytomegalovirus inhibition | activity change, negative = inhibition, % at 57.5 µM | 4.5% of 410,000 active | AID 1259415 | HFF cells, HCMV-luciferase reporter, 72 h; hits give low values; in the data active = activity change below about -60%; inconclusive = no clear call, values can overlap the other calls; inactive = above about -39%
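After 16 h attachment at 37C, HFF cells received test compound and HCMV-luciferase (1 PFU/cell); reporter luminescence read 72 h later, data normalized against buffer-only and known inhibitor Salinomycin.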
Each line names hits and unclear results; the compound was inactive in the other large screens. Unless noted, calls come from the whole dose curve; as a rule, active = well fitted inhibition curve with a large enough effect; inconclusive = small, poorly fitted or top-dose-only effect, or another doubt; inactive = no such curve, though single readings can be large or run the other way.

CCc1ccc(Nc2cc(C)nc3ncnn23)cc1	Pf growth 48h 3.3µM
CC(=O)c1ccc(OCc2cc(C(=O)N(C)Cc3ccon3)no2)cc1	none (no result: HCV inhibitor)
Oc1ccccc1N=Cc1sc2ccccc2c1Cl	Pf growth 96h inconclusive, Pf growth 48h inconclusive, HCMV inh -76.0
COc1ccc(S(=O)(=O)Nc2ccc3c(c2)N(C(C)=O)CCC3)cc1F	none (no result: HCV inhibitor, Pf growth 96h, Pf growth 48h)
N#Cc1cc2c(=O)n3ccccc3nc2n(-c2nnc(SCc3ccc(F)cc3)s2)c1=O	none (no result: HCV inhibitor, Pf growth 96h, Pf growth 48h)
Cc1cccn2c(=O)c(C(=O)NCCCN3CC(C)CC(C)C3)c(O)nc12 (stereo unspecified)	Pf growth 96h 0.828µM, Pf growth 48h 2.08µM
COc1ccc(N/N=C(/C(N)=O)C2=NC(C)(C)Cc3ccccc32)cc1	HCV inhibitor inconclusive, Pf growth 96h inconclusive, Pf growth 48h inconclusive, HCMV inh -92
CCC(C)(C)NC(=O)CN(C(=O)CCC(=O)Nc1nccs1)c1ccc(C)cc1	Pf growth 96h inconclusive
CC1(C(=O)NS(=O)(=O)c2cccc(F)c2)CCN1C(=O)CC1CCCCC1 (stereo unspecified)	none (no result: HCV inhibitor, Pf growth 96h, Pf growth 48h)
Cc1occc1C(=O)N/N=C/c1c(O)ccc2ccccc12	HCV inhibitor inconclusive, Pf growth 48h 2.62µM, HCMV inh -101.4
Cc1nc2nc(SCC(=O)N3CCOCC3)nn2c(C)c1Cc1c(F)cccc1Cl	HCV inhibitor inconclusive, Pf growth 48h 3.7µM
COc1cc2c(cc1OC)C(C)N(C(=O)Nc1ccccc1)CC2 (stereo unspecified)	HCV inhibitor inconclusive, Pf growth 48h inconclusive
C[C@H](CO)N1C[C@H](C)[C@@H](CN(C)C(=O)NC2CCCCC2)Oc2c(NC(=O)C3CC3)cccc2C1=O	HCMV inh -100.5 (no result: Pf growth 96h, Pf growth 48h)
C/C(=N\NC(=O)CN1CCCCC1)c1ccccc1O	HCV inhibitor inconclusive, Pf growth 48h inconclusive
COc1ccc(N(CC(=O)NCCc2ccc(C)cc2)S(=O)(=O)c2c(C)nn(C)c2C)cc1	none (no result: HCV inhibitor, Pf growth 96h, Pf growth 48h)
Cc1cc(C)c(/C=C/c2onc(C)c2S(=O)(=O)N2CCC(C(=O)NCCc3ccccc3)CC2)c(C)c1	none (no result: HCV inhibitor, Pf growth 96h, Pf growth 48h)
CC(=O)NCCn1c(SCC(=O)NCc2ccco2)nc2ccccc2c1=O	Pf growth 96h 4.7µM
COc1ccc(CC2(CO)CCN(S(=O)(=O)c3cccc4cccnc34)CC2)cc1	Pf growth 96h 12µM
CC(Nc1ccccc1)C(=O)Nc1ccc(F)cc1 (stereo unspecified)	none (no result: Pf growth 48h)
Cc1cccc(Oc2nc(-c3ccncc3)nc3ccccc23)c1	HCV inhibitor 7.08µM, Pf growth 96h 1.47µM, Pf growth 48h 1.65µM
CCC(=O)N1CC2(C1)CN(C(=O)c1ccccn1)[C@H](CO)c1c2c2ccc(OC)cc2n1C	none (no result: HCV inhibitor, Pf growth 96h, Pf growth 48h)
COc1ccc(CCNc2nc3c(-c4cccc(C)c4)nnn3c3ccccc23)cc1OC	none (no result: HCV inhibitor, Pf growth 96h, Pf growth 48h)
O=C(NCCOCCO)C(=O)Nc1c2c(nn1-c1ccc(F)cc1)CSC2	none (no result: HCV inhibitor, Pf growth 96h, Pf growth 48h)
CCOc1ccc(CCNC(=O)c2cc3c(=O)n(CC)c4ccccc4c3s2)cc1OCC	none (no result: HCV inhibitor, Pf growth 96h, Pf growth 48h)
COc1cc(C(=O)Nc2ccc(NC(=O)c3ccc(Br)cc3)cc2)cc(OC)c1OC	none (no result: HCV inhibitor, Pf growth 96h, Pf growth 48h)
CC(CNC(=O)C1CCN(Cc2cc3ccccc3n2Cc2ccccc2)CC1)c1ccccc1 (stereo unspecified)	none (no result: HCV inhibitor, Pf growth 96h, Pf growth 48h)
O=C(O)CN1C(=O)/C(=C\c2cn(-c3ccccc3)nc2-c2ccccc2)SC1=S	Pf growth 96h inconclusive (no result: HCMV inh)
Cc1cc(=O)n2nc(N3CCC(C(=O)Nc4ccc(C(C)C)cc4)CC3)sc2n1	none (no result: HCV inhibitor, Pf growth 96h, Pf growth 48h)
Cc1ccc(Cn2ccnc2SCC(=O)Nc2nnc(C)s2)cc1	none (no result: HCV inhibitor, Pf growth 96h, Pf growth 48h)
CCOC(=O)c1c(C)c(-c2ccccc2)n(CC(=O)Nc2cc(OC)cc(OC)c2)c1C	none (no result: HCV inhibitor, Pf growth 96h, Pf growth 48h)
COc1ccccc1CC(=O)OC(C)C(=O)Nc1ccc(S(=O)(=O)N2CCCCC2)cc1 (stereo unspecified)	HCV inhibitor inconclusive, Pf growth 96h inconclusive, Pf growth 48h inconclusive
CCc1nc2c(OCC(=O)c3ccc(Cl)cc3Cl)cccn2c1N(C=O)Cc1ccccc1	none (no result: HCV inhibitor, Pf growth 96h, Pf growth 48h)
CC(NC(=O)c1sc2ncccc2c1-n1cccc1)c1ccccc1 (stereo unspecified)	none (no result: HCV inhibitor, Pf growth 96h, Pf growth 48h)
CCOC(=O)c1sc(N2C(=O)c3oc4ccc(C)cc4c(=O)c3C2c2ccccc2F)nc1C (stereo unspecified)	none (no result: HCV inhibitor, Pf growth 96h, Pf growth 48h)
Cc1ccc(-c2nnc(Oc3cccc(C)c3)c3ccccc23)cc1	none
C=COCCNC(=O)Nc1ccc(Cl)c(Cl)c1	HCV inhibitor 10µM, HCMV inh -60
CCOC(=O)c1ccc(Oc2nc(NC)nc(SC)n2)cc1	Pf growth 48h 3.7µM (no result: Pf growth 96h)
CC1(C)Cc2c(c(-c3ccco3)nc3sc4c(NCCCO)ncnc4c23)CO1	HCV inhibitor inconclusive, Pf growth 96h 4.15µM, Pf growth 48h inconclusive, HCMV inh -65.3
O=C(N/N=C/c1cn(-c2ccccc2)nc1-c1ccc(F)cc1)c1ccc2c(c1)OCO2	HCV inhibitor inconclusive, Pf growth 96h 13µM, Pf growth 48h inconclusive
O=C1C(=O)N(C(CCc2ccccc2)c2nnnn2Cc2ccccc2)c2ccccc21 (stereo unspecified)	none (no result: HCV inhibitor, Pf growth 96h, Pf growth 48h)
CCOC(=O)N1CCN(S(=O)(=O)N2CCCC(C(=O)NCc3ccc(OC)cc3)C2)CC1 (stereo unspecified)	HCMV inh active
Cc1cccc(-n2c(C)cc(/C=N/NC(=O)c3ccc(CN4CCOCC4)cc3)c2C)c1	HCV inhibitor 10µM, Pf growth 96h inconclusive, Pf growth 48h inconclusive
CN(C)c1ccc(NC(=O)c2cccc(N3C(=O)C4C5C=CC(C5)C4C3=O)c2)cc1 (stereo unspecified)	HCMV inh inconclusive (no result: Pf growth 96h)
O=C(CN1CCC(NC(=O)c2ccccc2F)CC1)NCc1ccc(F)cc1	Pf growth 48h 13.1µM (no result: Pf growth 96h)
